This is one part of a sample in which hits are shown more often than they occur.
PglD inh: blocks C. jejuni PglD acetyltransferase activity; inhibition, % at 12.5 µM; 0.098% of 360,000 active; purified PglD enzyme, DTNB colorimetric CoA detection; in the data active means inhibition above about 16%, passing the limit was not always enough
NRP1-CendR mod: modulators of CendR peptide binding to human neuropilin-1. FAM-RPARPAR peptide binding to NRP-1, fluorescence polarization. inhibition, % at 25 µM. 0.85% of 360,000 active. AID 602438;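 active means inhibition or corrected inhibition above about 18%, plus a signal ratio from 0.5 to 1.5, limit read from the data, passing the limit was not always enough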
ARNT TACC3 PPI: disruptors of human ARNT/TACC3 interaction; Q9Y6A5; AlphaScreen His-ARNT PAS-B/GST-TACC3 binding, luminescence; TACC3 fragment carries E629A point mutation; inhibition, % at 9.99 µM; 0.66% of 390,000 active; AID 623870;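 active means mean inhibition of replicates at least 50% and at least half of replicates each reaching 50%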
ERp5 block: inhibitors of human ERp5; Q15084; ERp5 insulin aggregation, absorbance 650 nm, 90 min; inhibition, % at 9.99 µM; 0.05% of 350,000 active; AID 651711;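 active means mean replicate inhibition above about 25%, with every replicate also reaching it, limit read from the data, passing the limit was not always enough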
ALR H2O2 inh: blocks human ALR sulfhydryl oxidase activity; AID 485317; inhibition, % (no concentration beside the values); purified ALR, DTT oxidation, H2O2 HRP-luminol luminescence; 3.8% of 290,000 active; P55789;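 active means mean replicate inhibition above about 79%, with every replicate also reaching it, limit read from the data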
PDI inh: blocks human protein disulfide isomerase activity; AID 588391; inhibition, % at 10 µM; PDI insulin aggregation turbidity, A650, 90 min; 0.052% of 350,000 active; P07237;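 active means mean inhibition across replicates of 30% or more, whatever share of single replicates reach that level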
Each line names hits and unclear results; the compound was inactive in the other large screens.

COc1ccc(-c2nc(CN3CCN(C(=O)c4ccco4)CC3)c(C)o2)cc1OC	none
CCOC(=O)CSc1nnc2c3ccccc3n(C)c2n1	NRP1-CendR mod 26
O=[N+]([O-])c1cccc(-c2cnc3ccccc3n2)c1	none
NC1=NC(=O)/C(=C/c2ccc(OCC(=O)O)cc2)S1	none
Cc1ccc(Sc2ccc(S(=O)(=O)Nc3ccc(C(=O)O)cc3)cc2)cc1C	ALR H2O2 inh 98.3
N#Cc1ccccc1OCC(=O)OCC(=O)c1ccc2c(c1)NC(=O)CO2	none (no result: ARNT TACC3 PPI)
Nc1cc(=O)[nH]c(SCC(=O)Nc2ccc3c(c2)CCC3)n1	ALR H2O2 inh 90
CCCCN1CC[C@H]2C=CC[C@@H](C(=O)Nc3ccc(Cl)cc3Cl)[C@H]2C1=O	NRP1-CendR mod 33.5
CCN(CC)c1ccc(NC(=O)CSc2nnc3nc(C)cc(C)n23)cc1	ALR H2O2 inh 99 (no result: PglD inh, ERp5 block)
CCOC(=O)c1c(N)nn(C(=O)C(C)C)c1-c1ccccc1	NRP1-CendR mod 22 (no result: ARNT TACC3 PPI, ERp5 block)
CCC/C=N/NC(=O)c1ccc(F)cc1	none (no result: PglD inh)
COc1ccccc1OCCC(=O)OCC(=O)NCc1ccc(Cl)cc1	ALR H2O2 inh 96.9 (no result: PglD inh)
O=C(CCN1CCCCC1)N[C@@H]1C=C[C@H](CC(=O)N2CCC(Cc3ccccc3)CC2)O[C@H]1CO	none (no result: NRP1-CendR mod, ALR H2O2 inh, PDI inh)
Cc1nonc1C(=O)N1CCCC(N2CCN(c3ccc(F)cc3)CC2)C1 (stereo unspecified)	ALR H2O2 inh 98
CC1(CCc2ccccc2)NC(=S)N(c2ccc(Cl)cc2)N1 (stereo unspecified)	ALR H2O2 inh 93.9 (no result: PglD inh, ERp5 block)
O=C(Nc1nnc(-c2ccc3c(c2)CCCC3)o1)c1c(F)cccc1F	ALR H2O2 inh 95 (no result: PglD inh)
Nc1ccccc1Nc1c(F)c(F)nc(F)c1Cl	ALR H2O2 inh 98
CCN(CC)S(=O)(=O)c1ccc(N/N=C/c2ccc(O)cc2)nc1	ALR H2O2 inh 99 (no result: PglD inh)
CCCn1c(NCc2ccc(N(C)C)cc2)nc2ccccc21	none (no result: ALR H2O2 inh)
CCCCN(CCCNC(=O)c1c(C)cc(=O)oc1C)c1ccccc1	ALR H2O2 inh 99 (no result: PglD inh, ERp5 block)
Cc1sc(NC(=O)c2ccc(F)cc2)c(CN2CCCCCC2)c1C	none
CCCNC(=O)C[C@H]1CC[C@H]2[C@@H](COC[C@@H](O)CN2C(=O)c2ccccn2)O1	none (no result: NRP1-CendR mod, ALR H2O2 inh, PDI inh)
O=C(CSc1nccn1-c1cccc(Cl)c1)Nc1ccc2c(c1)OCCO2	ALR H2O2 inh 99
COc1ccc(CC(=O)NNC(=O)CN(C)S(=O)(=O)c2ccc(Cl)cc2)cc1OC	none
C=CCc1cccc(CNc2ccc(S(=O)(=O)Nc3nccnc3OC)cc2)c1O	none
CCN(CC)c1ccc(CNc2nnnn2C)cc1	ALR H2O2 inh 99.0
CC(=O)c1ccc(NC(=O)c2ccc3nc(C)sc3c2)cc1	none
O=C(CSc1nnc(-c2ccco2)c(-c2ccco2)n1)Nc1ccccc1	ALR H2O2 inh 98.7 (no result: ERp5 block)
CC(C)C#Cc1ccc2c(c1)O[C@@H](CN(C)CC1CC1)[C@@H](C)CN([C@@H](C)CO)S2(=O)=O	none (no result: NRP1-CendR mod, ALR H2O2 inh, PDI inh)
CC1(C)OC2CC(=O)OCC23C1CC(=O)C1(C)C3CCC2(C)C(c3ccoc3)OC(=O)C3OC321 (stereo unspecified)	none (no result: ARNT TACC3 PPI, ALR H2O2 inh, PDI inh)
COc1ccc(NC(=S)Nc2ccccc2F)c(OC)c1	none (no result: ERp5 block)
Cc1cccnc1NC1CCCCC1	none (no result: PglD inh)
COc1ccc(OC)c2[nH]c(=O)c(CCNS(=O)(=O)c3ccc(Cl)cc3)cc12	ARNT TACC3 PPI 47.9 (no result: ERp5 block)
O=C(O)C1Nc2c(Cl)cc(Cl)cc2C2C=CCC12 (stereo unspecified)	none (no result: ERp5 block)
CC1(C)OC(C)(C)/C(=C/Nc2ccc(O)cc2)C1=O	ALR H2O2 inh 99 (no result: ERp5 block)
COc1ccc(S(=O)(=O)N(C)C[C@@H]2Oc3ccc(NC(=O)c4ccncc4)cc3C(=O)N([C@H](C)CO)C[C@@H]2C)cc1	ERp5 block 64 (no result: NRP1-CendR mod, ALR H2O2 inh, PDI inh)
COc1cc([N+](=O)[O-])ccc1NC(=S)NNC(=O)c1ccc2c(c1)OCO2	ALR H2O2 inh 97.6
Cn1nc(C(C)(C)C)cc1C(=O)O	none (no result: PglD inh)
Fc1ccccc1OCCCn1ccnc1	none
